What was measured:
Test in all cases: log2 ratio of Biotin-Ahx-Ub-VS probe labelling (fragment/DMSO); higher = less target engagement (more negative = stronger competition), active = hit call of the paper (q ≤ 0.05, log2 ratio ≤ -1)
Settings in all cases: compound concentration: 200 uM; treatment time: 3 h
[1] = biological target: T1, USP42 (UniProt Q9H9J4)
T1 sequence (whole entry): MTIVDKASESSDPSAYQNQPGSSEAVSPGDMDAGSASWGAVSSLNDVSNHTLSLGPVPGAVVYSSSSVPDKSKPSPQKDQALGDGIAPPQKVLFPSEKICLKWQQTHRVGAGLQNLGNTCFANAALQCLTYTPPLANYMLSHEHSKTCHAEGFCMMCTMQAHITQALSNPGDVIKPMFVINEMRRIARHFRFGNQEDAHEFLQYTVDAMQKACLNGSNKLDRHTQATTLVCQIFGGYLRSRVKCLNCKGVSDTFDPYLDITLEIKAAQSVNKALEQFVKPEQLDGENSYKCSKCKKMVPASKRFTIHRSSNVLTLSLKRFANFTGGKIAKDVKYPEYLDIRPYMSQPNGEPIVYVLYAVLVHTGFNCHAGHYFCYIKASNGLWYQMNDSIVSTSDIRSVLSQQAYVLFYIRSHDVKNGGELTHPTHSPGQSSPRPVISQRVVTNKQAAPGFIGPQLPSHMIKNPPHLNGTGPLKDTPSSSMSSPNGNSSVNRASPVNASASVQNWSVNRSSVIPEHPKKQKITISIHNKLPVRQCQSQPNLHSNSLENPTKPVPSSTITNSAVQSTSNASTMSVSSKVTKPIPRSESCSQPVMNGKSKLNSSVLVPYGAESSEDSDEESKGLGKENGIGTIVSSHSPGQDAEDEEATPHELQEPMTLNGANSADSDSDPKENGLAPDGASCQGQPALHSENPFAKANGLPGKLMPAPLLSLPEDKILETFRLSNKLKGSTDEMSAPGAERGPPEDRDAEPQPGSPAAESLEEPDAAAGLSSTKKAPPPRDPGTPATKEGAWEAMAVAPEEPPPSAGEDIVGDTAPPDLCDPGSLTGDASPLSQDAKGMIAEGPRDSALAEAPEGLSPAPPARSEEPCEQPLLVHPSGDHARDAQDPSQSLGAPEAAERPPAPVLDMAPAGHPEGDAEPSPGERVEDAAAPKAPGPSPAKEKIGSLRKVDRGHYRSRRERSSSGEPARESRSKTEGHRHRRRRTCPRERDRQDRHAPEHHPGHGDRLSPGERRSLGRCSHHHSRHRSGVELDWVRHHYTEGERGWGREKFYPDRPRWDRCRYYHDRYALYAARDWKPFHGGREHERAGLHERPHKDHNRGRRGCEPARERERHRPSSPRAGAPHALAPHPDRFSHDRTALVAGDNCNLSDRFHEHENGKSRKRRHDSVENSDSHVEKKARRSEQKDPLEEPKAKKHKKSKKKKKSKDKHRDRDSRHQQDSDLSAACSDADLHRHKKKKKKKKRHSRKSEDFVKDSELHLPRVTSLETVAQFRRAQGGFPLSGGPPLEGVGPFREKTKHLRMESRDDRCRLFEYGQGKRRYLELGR
How it was run: (§1)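 In triplicate, 495 µg of HEK293T lysate per sample was incubated with fragment at 200 µM or vehicle for 3 h. Biotin-Ahx-Ub-VS was then added to 0.5 µM final for 1 h, and labelled DUBs were captured with NeutrAvidin, digested with LysC and trypsin, and measured by diaPASEF LC-MS/MS. Data are average log2 fragment/vehicle ratios by unpaired t-test from global-median-normalised Spectronaut label-free quantities, restricted to proteins with ≥2 unique peptides.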

[2] = biological target: USP46 (UniProt P62068)
Chain of USP46 (P62068 whole entry): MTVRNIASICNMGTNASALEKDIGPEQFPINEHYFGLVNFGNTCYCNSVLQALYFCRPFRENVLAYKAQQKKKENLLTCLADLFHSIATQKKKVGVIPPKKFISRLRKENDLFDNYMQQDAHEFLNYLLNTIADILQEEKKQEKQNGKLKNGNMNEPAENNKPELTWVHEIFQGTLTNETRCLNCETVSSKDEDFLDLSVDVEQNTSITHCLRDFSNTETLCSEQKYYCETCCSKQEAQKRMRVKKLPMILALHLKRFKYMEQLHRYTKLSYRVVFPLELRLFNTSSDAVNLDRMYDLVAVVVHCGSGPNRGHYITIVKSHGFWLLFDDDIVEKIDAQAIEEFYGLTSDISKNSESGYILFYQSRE
How it was run: as §1

[3] = biological target: T2, USP47 (UniProt Q96K76)
T2 sequence (whole entry): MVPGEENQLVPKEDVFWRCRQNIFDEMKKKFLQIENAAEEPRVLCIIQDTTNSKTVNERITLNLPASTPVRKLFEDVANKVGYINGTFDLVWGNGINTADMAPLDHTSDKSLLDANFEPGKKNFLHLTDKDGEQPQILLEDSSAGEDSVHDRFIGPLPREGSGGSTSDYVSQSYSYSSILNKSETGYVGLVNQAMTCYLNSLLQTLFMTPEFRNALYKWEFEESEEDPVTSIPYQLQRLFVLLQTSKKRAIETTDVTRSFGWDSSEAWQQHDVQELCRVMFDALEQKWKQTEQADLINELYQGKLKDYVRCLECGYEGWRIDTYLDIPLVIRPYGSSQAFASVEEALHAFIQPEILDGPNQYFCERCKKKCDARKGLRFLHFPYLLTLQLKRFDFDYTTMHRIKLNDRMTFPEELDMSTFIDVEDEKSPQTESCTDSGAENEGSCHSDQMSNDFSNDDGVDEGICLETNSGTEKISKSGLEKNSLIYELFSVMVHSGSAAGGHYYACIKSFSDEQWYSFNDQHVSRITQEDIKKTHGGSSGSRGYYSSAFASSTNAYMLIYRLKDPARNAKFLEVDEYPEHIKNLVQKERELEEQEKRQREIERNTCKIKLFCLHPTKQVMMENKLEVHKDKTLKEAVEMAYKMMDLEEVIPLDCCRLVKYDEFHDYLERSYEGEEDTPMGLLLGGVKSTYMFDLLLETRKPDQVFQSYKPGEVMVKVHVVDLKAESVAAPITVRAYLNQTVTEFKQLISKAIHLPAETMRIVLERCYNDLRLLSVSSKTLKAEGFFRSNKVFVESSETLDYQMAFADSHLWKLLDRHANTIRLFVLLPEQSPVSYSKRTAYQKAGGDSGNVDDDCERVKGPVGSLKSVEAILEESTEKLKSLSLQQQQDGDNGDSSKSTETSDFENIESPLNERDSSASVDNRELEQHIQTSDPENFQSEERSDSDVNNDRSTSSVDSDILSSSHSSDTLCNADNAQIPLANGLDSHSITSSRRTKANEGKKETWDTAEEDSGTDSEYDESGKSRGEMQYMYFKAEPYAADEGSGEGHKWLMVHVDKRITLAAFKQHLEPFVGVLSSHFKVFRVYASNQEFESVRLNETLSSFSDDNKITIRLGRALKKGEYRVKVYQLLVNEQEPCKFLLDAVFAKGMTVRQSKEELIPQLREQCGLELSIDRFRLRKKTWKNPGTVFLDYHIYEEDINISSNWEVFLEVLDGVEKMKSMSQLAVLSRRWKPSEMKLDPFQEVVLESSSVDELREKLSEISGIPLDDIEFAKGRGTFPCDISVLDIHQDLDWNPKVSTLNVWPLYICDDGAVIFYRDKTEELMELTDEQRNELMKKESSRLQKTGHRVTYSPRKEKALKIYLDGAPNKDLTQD
How it was run: as §1

[4] = biological target: T3, USP48 (UniProt Q86UV5)
T3 sequence (whole entry): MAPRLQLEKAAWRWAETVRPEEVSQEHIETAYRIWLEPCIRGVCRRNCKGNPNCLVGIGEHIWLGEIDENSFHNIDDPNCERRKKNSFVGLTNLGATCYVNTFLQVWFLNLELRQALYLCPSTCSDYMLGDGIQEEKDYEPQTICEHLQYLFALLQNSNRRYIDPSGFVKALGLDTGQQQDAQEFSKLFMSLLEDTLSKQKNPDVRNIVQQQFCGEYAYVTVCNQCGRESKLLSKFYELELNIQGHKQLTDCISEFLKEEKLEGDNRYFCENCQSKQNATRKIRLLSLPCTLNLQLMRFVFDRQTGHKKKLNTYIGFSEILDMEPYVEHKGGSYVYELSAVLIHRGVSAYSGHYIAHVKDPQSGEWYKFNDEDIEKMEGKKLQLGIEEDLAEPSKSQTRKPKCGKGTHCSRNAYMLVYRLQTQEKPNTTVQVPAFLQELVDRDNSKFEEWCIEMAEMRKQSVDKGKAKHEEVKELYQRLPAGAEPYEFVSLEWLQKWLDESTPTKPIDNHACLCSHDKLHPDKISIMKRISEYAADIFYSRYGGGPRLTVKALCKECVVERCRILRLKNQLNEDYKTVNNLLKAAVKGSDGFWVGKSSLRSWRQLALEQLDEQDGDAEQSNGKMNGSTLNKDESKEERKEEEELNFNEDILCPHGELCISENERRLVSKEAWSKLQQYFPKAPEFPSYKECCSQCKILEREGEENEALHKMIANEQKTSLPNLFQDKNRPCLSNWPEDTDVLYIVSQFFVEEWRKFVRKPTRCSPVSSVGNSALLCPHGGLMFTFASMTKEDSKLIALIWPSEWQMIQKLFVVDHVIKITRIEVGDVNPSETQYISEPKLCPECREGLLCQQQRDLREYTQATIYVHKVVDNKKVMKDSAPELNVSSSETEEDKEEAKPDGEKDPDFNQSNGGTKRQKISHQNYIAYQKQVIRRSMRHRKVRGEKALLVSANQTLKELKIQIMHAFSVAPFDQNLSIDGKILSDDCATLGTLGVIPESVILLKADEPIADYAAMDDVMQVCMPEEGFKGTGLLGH
How it was run: as §1

[5] = biological target: T4, USP5 (UniProt P45974)
T4 sequence (whole entry): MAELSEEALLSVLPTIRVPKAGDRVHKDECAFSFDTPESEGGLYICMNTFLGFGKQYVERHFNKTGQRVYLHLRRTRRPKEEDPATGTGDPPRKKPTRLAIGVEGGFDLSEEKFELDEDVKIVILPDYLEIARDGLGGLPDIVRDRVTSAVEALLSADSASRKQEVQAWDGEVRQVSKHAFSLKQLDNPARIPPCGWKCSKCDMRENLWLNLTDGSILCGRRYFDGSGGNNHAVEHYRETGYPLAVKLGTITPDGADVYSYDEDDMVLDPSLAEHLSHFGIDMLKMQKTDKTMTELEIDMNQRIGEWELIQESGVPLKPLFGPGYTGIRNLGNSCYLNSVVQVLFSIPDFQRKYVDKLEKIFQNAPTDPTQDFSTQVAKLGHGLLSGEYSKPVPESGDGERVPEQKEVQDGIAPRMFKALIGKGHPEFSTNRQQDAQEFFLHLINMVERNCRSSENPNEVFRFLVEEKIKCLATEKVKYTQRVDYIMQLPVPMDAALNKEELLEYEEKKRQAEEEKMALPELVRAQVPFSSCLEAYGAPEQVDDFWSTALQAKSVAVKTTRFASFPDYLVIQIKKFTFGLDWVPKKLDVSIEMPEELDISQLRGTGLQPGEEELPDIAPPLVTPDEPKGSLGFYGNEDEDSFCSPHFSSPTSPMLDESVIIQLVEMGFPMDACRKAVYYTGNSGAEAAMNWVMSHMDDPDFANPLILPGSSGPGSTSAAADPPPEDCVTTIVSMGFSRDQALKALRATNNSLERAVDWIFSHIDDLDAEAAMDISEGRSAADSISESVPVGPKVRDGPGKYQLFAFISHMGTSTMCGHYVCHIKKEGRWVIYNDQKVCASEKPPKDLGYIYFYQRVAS
How it was run: as §1

[6] = biological target: USP54 (UniProt Q70EL1)
Chain of USP54 (Q70EL1 whole entry): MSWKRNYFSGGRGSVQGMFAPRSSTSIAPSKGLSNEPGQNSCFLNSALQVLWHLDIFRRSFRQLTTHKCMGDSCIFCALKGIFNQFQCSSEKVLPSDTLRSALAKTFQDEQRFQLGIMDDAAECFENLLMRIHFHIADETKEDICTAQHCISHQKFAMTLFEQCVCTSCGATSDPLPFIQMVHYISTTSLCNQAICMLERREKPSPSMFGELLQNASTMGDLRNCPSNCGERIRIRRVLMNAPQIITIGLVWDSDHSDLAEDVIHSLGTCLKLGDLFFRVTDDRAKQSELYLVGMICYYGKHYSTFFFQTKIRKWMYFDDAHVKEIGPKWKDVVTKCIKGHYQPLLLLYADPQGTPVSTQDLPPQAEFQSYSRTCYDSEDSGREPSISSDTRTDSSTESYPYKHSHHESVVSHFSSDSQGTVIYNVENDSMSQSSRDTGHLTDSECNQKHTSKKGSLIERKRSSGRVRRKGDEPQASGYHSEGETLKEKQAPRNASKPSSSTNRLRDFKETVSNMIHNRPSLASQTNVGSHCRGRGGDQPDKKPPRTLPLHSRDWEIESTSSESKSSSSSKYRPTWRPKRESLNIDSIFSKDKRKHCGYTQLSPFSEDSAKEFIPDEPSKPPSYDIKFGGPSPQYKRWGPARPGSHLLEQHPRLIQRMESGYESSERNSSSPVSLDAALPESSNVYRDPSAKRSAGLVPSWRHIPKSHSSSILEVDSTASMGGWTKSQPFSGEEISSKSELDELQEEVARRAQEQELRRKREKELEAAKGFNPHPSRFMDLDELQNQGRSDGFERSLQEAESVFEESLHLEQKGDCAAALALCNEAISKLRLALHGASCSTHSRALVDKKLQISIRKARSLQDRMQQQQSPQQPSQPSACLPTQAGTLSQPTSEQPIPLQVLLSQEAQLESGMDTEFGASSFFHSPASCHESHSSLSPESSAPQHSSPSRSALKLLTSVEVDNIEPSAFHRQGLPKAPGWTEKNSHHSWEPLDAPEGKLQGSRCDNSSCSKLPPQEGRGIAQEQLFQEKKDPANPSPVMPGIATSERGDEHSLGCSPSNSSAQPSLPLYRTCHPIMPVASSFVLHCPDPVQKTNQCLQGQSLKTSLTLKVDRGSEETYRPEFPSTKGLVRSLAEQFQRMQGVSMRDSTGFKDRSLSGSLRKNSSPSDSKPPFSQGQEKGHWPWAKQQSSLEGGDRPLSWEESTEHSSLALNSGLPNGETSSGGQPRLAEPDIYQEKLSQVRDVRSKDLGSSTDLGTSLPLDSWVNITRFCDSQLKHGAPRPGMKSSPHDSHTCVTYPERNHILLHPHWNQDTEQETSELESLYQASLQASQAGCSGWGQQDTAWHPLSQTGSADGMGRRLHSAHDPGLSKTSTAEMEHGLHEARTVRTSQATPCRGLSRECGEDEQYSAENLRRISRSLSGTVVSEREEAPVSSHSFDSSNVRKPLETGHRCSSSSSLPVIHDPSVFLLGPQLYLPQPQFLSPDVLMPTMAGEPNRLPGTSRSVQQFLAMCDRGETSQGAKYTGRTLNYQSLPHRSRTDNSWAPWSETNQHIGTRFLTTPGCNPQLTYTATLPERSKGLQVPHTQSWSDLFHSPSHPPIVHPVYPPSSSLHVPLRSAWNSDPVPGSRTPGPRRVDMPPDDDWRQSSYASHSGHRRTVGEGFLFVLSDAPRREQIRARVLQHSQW
How it was run: as §1

[7] = biological target: USP7 (UniProt Q93009)
Chain of USP7 (Q93009 whole entry, looked up): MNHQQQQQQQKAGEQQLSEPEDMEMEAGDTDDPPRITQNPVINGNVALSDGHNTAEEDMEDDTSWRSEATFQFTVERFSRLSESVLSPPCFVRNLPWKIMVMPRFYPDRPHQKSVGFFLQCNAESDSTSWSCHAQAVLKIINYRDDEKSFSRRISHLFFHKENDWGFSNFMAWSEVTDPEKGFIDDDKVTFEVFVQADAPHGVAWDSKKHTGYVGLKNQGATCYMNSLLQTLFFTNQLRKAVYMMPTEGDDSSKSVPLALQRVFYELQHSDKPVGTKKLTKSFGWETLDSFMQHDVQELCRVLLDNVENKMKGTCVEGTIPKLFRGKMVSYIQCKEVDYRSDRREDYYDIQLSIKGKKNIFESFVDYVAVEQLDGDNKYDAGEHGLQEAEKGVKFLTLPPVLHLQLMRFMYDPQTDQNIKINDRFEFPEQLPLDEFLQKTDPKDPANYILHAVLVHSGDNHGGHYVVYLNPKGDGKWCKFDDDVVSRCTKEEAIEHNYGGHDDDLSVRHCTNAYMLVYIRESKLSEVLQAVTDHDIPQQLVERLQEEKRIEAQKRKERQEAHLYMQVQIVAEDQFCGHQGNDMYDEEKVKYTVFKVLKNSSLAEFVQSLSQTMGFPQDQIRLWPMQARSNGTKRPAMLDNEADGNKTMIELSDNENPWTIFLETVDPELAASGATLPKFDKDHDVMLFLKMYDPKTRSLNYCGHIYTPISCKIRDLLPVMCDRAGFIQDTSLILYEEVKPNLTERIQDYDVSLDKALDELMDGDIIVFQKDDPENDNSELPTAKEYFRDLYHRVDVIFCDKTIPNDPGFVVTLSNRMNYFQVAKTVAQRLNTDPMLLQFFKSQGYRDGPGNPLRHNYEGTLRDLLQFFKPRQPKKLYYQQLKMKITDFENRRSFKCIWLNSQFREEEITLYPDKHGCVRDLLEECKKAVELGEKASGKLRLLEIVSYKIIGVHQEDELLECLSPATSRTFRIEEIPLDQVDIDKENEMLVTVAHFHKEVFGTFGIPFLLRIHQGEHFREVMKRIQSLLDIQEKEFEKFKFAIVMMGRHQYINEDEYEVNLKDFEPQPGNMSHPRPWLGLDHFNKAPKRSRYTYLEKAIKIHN
How it was run: as §1

[8] = biological target: T5, USP8 (UniProt P40818)
T5 sequence (whole entry): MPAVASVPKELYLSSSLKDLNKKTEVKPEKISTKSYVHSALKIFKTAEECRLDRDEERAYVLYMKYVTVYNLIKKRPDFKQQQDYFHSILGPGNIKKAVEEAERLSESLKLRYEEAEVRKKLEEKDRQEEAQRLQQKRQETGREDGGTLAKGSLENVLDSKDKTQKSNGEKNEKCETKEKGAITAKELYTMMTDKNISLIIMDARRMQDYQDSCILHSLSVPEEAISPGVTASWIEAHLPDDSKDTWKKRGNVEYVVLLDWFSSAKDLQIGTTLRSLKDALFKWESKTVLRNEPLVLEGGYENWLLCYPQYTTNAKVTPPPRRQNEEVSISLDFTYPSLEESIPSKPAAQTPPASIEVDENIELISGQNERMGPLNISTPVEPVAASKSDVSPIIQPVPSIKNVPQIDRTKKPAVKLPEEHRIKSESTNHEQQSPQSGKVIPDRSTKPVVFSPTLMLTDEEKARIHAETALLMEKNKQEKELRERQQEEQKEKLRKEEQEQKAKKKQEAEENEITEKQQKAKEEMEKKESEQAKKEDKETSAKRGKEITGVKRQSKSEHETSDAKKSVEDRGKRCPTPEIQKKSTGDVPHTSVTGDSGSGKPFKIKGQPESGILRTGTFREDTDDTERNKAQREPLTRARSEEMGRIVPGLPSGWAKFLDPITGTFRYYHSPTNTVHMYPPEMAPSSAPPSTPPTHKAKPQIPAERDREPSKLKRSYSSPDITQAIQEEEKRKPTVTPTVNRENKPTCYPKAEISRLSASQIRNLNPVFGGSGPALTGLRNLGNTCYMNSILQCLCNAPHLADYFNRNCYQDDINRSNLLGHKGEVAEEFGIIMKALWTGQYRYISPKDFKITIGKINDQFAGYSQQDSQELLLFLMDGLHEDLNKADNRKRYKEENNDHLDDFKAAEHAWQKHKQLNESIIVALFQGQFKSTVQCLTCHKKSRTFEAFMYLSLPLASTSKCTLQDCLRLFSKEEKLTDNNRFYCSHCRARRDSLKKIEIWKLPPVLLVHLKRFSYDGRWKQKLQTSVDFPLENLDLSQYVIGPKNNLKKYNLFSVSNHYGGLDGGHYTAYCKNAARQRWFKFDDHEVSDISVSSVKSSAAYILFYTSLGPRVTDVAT
How it was run: as §1

Measured: log2 ratio of Biotin-Ahx-Ub-VS probe labelling

CCCn1nccc1NC(=O)CCl
inactive: [1] 0.302 | [2] -0.137 | [3] -0.323 | [4] -0.124 | [5] -0.757 | [6] 0.705 | [7] -0.254 | [8] -0.318
